# Targets with a hit are over-represented here; the source holds about 8,800 in all. About 0.5% of all pairs of compound and target were hits. Unmarked numbers belong to inactive results.
# How the values were obtained:
# Test in all cases: log2 fold change, soluble protein after heating vs DMSO (PISA); higher = thermal stabilisation; K562 lysate, 10 uM; active = over 0.2 and 3.5 SD of the protein, either way, in both replicates (recomputed)
# vemurafenib = compound: CCCS(=O)(=O)Nc1ccc(F)c(C(=O)c2c[nH]c3ncc(-c4ccc(Cl)cc4)cc23)c1F [vemurafenib]
# Outline: (§1)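 Soluble protein was defined as the supernatant remaining after 21,000xg for 90 min, following pooling of heated aliquots and adjustment to 0.5% NP-40 at 4°C. Before that, crude K562 extract at 1 mg/mL protein in PBS pH 7.4 with 1 mM MgCl2 was treated with 10 μM compound for 30 min and heated for 3 min across 48°C-58°C. Quantification used TMTpro 16plex LC-MS/MS with channel sums equalised, and values are log-two fold changes in thermal stability relative to solvent controls from duplicates.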
# [1] = compound: CCCS(=O)(=O)Nc1ccc(F)c(C(=O)c2c[nH]c3ncc(Cl)cc23)c1F
# Outline: as §1
# barasertib = compound: CCN(CCCOc1ccc2c(Nc3cc(CC(=O)Nc4cccc(F)c4)[nH]n3)ncnc2c1)CCOP(=O)(O)O [barasertib]
# Outline: as §1
# [2] = compound: CC[C@@H]1C(=O)N(C)c2cnc(Nc3ccc(C(=O)NC4CCN(C)CC4)cc3OC)nc2N1C1CCCC1
# Outline: as §1
# volasertib = compound: CC[C@@H]1C(=O)N(C)c2cnc(Nc3ccc(C(=O)N[C@H]4CC[C@H](N5CCN(CC6CC6)CC5)CC4)cc3OC)nc2N1C(C)C [volasertib]
# Outline: as §1
# [3] = compound: CCn1c(C(=O)N(C2CC2)C2CC2)cc2c3c(ncn3C)c(Nc3cc(C)n(C)n3)nc21
# Outline: as §1
# [4] = compound: CCn1cc(-c2ccnc3[nH]c(-c4cccc(CN(C)C)c4)cc23)c(-c2ccc(NC(=O)N(C)C)cc2)n1
# Outline: as §1
# [5] = compound: CN1CCC(CNc2ccc3ncc(-c4cccc(OC(F)(F)F)c4)n3n2)CC1
# Outline: as §1
# saracatinib = compound: CN1CCN(CCOc2cc(OC3CCOCC3)c3c(Nc4c(Cl)ccc5c4OCO5)ncnc3c2)CC1 [saracatinib]
# Outline: as §1
# sotrastaurin = compound: CN1CCN(c2nc(C3=C(c4c[nH]c5ccccc45)C(=O)NC3=O)c3ccccc3n2)CC1 [sotrastaurin]
# Outline: as §1
# alvocidib = compound: CN1CC[C@H](c2c(O)cc(O)c3c(=O)cc(-c4ccccc4Cl)oc23)[C@H](O)C1 [alvocidib]
# Outline: as §1
# Tubastatin A = compound: CN1CCc2c(c3ccccc3n2Cc2ccc(C(=O)NO)cc2)C1 [Tubastatin A]
# Outline: as §1
# [6] = compound: CNC(=O)C1=CC=CC=C1NC2=NC(=NC=C2Cl)NC3=C(C=C(C=C3)N4CCOCC4)OC
# Outline: as §1
# defactinib = compound: CNC(=O)c1ccc(Nc2ncc(C(F)(F)F)c(NCc3nccnc3N(C)S(C)(=O)=O)n2)cc1 [defactinib]
# Outline: as §1
# [7] = compound: CNc1nc(-c2ccc3c(N)n[nH]c3c2)cc(N2C[C@@H](C(=O)NC3CCCCC3)CC[C@H]2C)n1
# Outline: as §1
# encorafenib = compound: COC(=O)N[C@@H](C)CNc1nccc(-c2cn(C(C)C)nc2-c2cc(Cl)cc(NS(C)(=O)=O)c2F)n1 [encorafenib]
# Outline: as §1
# [8] = compound: COC(=O)[C@H](CCSC)NC(=O)C1=C(C=C(C=C1)NC[C@H](CS)N)C2=CC=CC=C2
# Outline: as §1
# alisertib = compound: COc1cc(Nc2ncc3c(n2)-c2ccc(Cl)cc2C(c2c(F)cccc2OC)=NC3)ccc1C(=O)O [alisertib]
# Outline: as §1
# [9] = compound: COc1cc2nc(-c3cc(F)ccc3O)nc(N[C@@H]3CNC[C@H]3C(C)(C)O)c2cc1OC
# Outline: as §1
# gefitinib = compound: COc1cc2ncnc(Nc3ccc(F)c(Cl)c3)c2cc1OCCCN1CCOCC1 [gefitinib]
# Outline: as §1
# UniProt Q8IU81, sequence (Q8IU81 whole entry, looked up): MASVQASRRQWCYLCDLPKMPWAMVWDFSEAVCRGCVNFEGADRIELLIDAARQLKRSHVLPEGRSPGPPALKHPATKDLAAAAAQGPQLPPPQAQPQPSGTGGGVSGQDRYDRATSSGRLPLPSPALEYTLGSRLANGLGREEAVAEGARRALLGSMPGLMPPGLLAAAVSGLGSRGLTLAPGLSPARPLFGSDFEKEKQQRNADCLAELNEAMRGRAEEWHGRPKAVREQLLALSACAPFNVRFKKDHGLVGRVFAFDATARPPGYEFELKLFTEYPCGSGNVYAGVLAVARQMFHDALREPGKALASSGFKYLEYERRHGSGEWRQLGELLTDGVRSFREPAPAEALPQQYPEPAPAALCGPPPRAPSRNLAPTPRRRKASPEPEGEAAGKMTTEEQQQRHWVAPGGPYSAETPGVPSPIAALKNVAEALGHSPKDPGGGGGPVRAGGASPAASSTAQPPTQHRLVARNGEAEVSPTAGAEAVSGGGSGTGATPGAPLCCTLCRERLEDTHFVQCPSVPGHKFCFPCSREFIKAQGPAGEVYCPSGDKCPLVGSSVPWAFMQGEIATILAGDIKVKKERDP
# UniProt Q01581, sequence (Q01581 whole entry, looked up): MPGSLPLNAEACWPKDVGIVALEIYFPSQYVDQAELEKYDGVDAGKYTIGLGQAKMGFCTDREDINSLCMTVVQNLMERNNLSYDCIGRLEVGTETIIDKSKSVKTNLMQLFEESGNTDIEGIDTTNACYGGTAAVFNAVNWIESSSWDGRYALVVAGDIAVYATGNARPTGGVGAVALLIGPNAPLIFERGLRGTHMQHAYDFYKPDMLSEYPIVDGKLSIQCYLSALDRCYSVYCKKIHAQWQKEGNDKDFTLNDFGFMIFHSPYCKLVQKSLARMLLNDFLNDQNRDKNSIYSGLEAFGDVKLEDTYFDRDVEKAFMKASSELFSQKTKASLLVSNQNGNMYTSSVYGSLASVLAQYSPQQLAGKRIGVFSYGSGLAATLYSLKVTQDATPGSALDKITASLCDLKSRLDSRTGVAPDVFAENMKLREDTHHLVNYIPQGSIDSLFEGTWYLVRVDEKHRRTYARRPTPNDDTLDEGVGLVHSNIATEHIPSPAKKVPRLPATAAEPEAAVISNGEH
# UniProt Q13478, sequence (Q13478 whole entry, looked up): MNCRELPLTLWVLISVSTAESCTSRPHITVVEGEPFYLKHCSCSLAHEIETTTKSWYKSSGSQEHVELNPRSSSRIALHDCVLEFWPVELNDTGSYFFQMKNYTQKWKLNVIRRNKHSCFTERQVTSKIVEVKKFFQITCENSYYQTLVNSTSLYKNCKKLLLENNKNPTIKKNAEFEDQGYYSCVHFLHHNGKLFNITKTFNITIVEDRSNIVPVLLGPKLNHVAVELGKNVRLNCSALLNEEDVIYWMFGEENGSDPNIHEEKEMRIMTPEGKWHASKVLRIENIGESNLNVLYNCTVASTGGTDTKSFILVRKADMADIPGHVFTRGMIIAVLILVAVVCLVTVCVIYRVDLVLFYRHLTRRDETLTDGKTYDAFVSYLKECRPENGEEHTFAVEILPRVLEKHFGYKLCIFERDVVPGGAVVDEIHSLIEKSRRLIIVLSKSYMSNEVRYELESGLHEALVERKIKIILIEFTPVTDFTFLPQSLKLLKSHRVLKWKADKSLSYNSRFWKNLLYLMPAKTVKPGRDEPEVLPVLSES
# UniProt O15357, sequence (O15357 whole entry, looked up): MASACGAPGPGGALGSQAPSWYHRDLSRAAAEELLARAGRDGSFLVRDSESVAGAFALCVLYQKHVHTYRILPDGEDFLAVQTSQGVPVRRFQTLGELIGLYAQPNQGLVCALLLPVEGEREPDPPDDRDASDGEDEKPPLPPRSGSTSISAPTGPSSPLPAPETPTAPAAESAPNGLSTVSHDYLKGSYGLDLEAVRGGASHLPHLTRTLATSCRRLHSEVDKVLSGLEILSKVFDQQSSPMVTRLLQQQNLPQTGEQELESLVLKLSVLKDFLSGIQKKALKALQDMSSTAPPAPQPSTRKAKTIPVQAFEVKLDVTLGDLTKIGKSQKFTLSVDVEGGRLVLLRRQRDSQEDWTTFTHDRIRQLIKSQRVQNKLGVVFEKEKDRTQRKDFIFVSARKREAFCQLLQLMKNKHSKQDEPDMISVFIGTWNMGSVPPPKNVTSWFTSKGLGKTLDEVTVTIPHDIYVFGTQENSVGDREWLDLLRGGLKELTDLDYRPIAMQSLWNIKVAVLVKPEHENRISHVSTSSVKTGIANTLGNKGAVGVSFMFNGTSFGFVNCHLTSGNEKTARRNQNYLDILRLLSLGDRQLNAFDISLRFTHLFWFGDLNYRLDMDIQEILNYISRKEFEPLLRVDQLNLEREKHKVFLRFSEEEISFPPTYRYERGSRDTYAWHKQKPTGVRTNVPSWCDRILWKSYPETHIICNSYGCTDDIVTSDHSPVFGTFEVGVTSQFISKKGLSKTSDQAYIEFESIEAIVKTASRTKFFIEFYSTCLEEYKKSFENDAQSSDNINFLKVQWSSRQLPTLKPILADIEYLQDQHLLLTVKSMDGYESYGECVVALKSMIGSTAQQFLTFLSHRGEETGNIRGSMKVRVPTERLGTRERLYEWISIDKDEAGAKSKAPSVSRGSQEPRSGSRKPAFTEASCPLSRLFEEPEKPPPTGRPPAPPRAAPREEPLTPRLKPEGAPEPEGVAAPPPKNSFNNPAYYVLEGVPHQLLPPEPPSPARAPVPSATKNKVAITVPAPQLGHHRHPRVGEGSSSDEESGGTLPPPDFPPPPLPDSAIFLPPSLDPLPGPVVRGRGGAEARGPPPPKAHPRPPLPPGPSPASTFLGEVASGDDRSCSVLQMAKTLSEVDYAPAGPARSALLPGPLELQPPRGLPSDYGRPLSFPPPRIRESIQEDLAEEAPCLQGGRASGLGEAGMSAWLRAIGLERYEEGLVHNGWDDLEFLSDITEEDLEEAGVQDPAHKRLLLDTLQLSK
# UniProt O75367, sequence (O75367 whole entry, looked up): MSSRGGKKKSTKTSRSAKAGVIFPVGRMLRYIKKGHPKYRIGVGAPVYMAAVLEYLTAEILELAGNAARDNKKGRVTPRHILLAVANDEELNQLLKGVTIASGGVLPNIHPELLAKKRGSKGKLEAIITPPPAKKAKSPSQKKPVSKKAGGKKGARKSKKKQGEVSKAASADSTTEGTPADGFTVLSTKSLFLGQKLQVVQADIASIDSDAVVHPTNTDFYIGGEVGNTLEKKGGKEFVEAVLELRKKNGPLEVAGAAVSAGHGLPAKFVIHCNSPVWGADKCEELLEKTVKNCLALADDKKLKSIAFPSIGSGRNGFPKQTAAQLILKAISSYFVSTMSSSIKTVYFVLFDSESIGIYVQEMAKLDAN
# UniProt P52272, sequence (P52272 whole entry, looked up): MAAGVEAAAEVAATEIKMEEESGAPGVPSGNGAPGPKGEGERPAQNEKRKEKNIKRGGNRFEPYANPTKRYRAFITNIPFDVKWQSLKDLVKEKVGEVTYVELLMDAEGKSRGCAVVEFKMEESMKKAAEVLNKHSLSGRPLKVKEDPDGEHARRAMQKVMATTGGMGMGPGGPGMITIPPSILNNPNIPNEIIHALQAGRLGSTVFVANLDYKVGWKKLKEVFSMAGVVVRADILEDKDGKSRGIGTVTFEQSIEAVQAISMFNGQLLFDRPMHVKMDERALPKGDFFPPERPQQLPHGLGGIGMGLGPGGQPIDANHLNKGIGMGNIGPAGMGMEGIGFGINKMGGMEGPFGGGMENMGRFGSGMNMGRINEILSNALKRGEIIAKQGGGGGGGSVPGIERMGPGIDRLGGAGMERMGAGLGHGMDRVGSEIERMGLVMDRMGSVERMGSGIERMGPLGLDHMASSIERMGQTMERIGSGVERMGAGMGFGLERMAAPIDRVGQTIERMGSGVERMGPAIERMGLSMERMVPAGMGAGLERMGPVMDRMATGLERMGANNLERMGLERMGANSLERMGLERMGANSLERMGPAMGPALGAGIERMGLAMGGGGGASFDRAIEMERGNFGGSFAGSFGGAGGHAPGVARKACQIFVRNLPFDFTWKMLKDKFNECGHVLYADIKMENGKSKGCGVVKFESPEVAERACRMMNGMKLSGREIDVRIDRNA
# UniProt Q9NSE4, sequence (Q9NSE4 whole entry, looked up): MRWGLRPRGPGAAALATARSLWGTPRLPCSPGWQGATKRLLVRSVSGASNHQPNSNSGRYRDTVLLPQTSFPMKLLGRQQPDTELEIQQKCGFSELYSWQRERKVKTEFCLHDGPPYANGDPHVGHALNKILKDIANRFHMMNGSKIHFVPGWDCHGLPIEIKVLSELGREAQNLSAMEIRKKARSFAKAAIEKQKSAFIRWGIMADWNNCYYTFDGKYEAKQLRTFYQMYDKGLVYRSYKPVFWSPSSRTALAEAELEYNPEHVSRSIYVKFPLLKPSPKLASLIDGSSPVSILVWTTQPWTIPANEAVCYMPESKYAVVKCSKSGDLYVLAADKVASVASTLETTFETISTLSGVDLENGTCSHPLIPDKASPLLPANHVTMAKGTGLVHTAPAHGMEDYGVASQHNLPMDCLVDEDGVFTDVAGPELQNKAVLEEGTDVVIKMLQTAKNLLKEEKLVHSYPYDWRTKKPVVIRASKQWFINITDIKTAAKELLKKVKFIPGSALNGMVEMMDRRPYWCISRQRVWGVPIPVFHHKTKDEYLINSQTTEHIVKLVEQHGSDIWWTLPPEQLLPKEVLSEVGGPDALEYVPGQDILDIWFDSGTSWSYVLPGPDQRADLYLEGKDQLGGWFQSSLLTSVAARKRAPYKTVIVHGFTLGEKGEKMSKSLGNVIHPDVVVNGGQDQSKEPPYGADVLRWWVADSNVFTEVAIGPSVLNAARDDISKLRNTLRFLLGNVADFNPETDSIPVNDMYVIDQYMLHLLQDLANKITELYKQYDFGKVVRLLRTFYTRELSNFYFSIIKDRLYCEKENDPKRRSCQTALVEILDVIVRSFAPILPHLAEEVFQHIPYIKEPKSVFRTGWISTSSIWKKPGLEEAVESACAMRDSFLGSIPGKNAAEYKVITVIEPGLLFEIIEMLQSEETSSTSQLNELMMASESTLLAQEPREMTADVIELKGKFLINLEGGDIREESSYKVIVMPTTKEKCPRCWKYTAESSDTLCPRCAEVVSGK
Target,log2 fold change (vemurafenib),log2 fold change [1],log2 fold change (barasertib),log2 fold change [2],log2 fold change (volasertib),log2 fold change [3],log2 fold change [4],log2 fold change [5],log2 fold change (saracatinib),log2 fold change (sotrastaurin),log2 fold change (alvocidib),log2 fold change (Tubastatin A),log2 fold change [6],log2 fold change (defactinib),log2 fold change [7],log2 fold change (encorafenib),log2 fold change [8],log2 fold change (alisertib),log2 fold change [9],log2 fold change (gefitinib)
"HDLBP, A0A024R4E5",0.008,0.024,-0.017,0.016,-0.04,0.011,-0.018,-0.008,-0.002,0.004,-0.004,-0.082,0.01,0.001,0.004,0.028,0.073,-0.005,0.003,0.003
IRF2BP1 (UniProt Q8IU81),0.015,0.023,-0.003,0.026,-0.088,0.014,0.037,-0.06,0,0.01,-0.029,-0.047,0.095,0.045,0.091,0.025,0.117,0.042,0.038,-0.003
IL18R1 (UniProt Q13478),0.074,-0.026,0.061,0.087,0.044,-0.184,-0.284,0.085,0.023,-0.064,-0.148,0.008,-0.106,-0.322,0.056,0.116,0.142,-0.098,-0.014,-0.039
HNRNPM (UniProt P52272),-0.017,-0.013,0.079,0.027,-0.107,0.046,-0.017,-0.01,0.055,0.024,-0.01,-0.096,0.022,0.045,-0.067,0.166,-0.035,0.069,0.037,0.012
IGF2BP3 (UniProt O00425),0.024,0.006,0.016,-0.106,-0.025,-0.016,-0.062,-0.022,0.026,0.011,0.012,-0.147,-0.022,-0.028,-0.016,-0.022,0.218,0.006,-0.003,-0.017
HECTD4 (UniProt J3KPF0),0.04,0.035,0.014,0.009,-0.09,0.037,0.007,0.043,0.006,-0.024,-0.027,-0.075,0.001,0.012,-0.017,-0.072,0.146,0.013,0.045,-0.043
IARS2 (UniProt Q9NSE4),-0.007,-0.005,0.037,-0.003,0.312 (active),-0.013,0.198,-0.032,-0.002,0.003,0.072,0.021,-0.026,0.004,-0.003,-0.006,0.014,-0.013,-0.011,0.004
INPPL1 (UniProt O15357),0.023,0.01,0.028,-0.02,-0.047,0.095,-0.017,-0.06,0.005,0.019,-0.001,-0.177,0.039,0,-0.001,0.009,0.037,0.036,-0.013,0.01
HMGCS1 (UniProt Q01581),0.008,-0.009,-0.038,-0.003,-0.017,0.014,-0.005,0.009,0.004,-0.014,0.021,-0.073,0.004,-0.011,0.006,-0.021,0.078,0.012,-0.002,0.013
H2AFY (UniProt O75367),-0.042,0.013,0.094,0.131,-0.036,-0.001,-0.059,0.056,-0.077,0.104,-0.034,0.079,-0.026,0.106,0.329 (active),0.094,0.014,0.001,0,0
H4C1 (UniProt P62805),-0.013,0.087,0.079,-0.055,0.027,0.079,0.268,-0.01,-0.094,-0.059,-0.101,0.373 (active),-0.023,-0.02,0.569 (active),0.038,0.051,0.018,0.012,-0.008
HARS (UniProt P12081),-0.024,-0.02,-0.031,-0.049,-0.006,0.012,0.023,-0.01,-0.021,0.009,0,0.001,-0.02,-0.02,-0.054,-0.03,0.254 (active),0.003,0.015,0.007
